About 83,000 compounds went through this panel and 20% of them were active in at least one assay; those are over-represented in the sample as a whole.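 The endpoint reported here, percent growth, reads 100 for growth as untreated, 0 for no net growth and -100 for all cells dead.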 Values without a mark were called inactive. Active and inactive are the calls of the source. How the source made its calls: active means growth percent below 10; inactive means the rest.
Experiments:
Assay in all cases: NCI-60 one-dose screen, 48 h (100 = growth as untreated, 0 = no growth, -100 = all killed)
Conditions in all cases: 10 µM unless noted
[1] = tested on: HCT-15 colon
[2] = tested on: HT29 colon
[3] = tested on: SNB-75 CNS
[4] = tested on: SNB-19 CNS
[5] = tested on: U251 CNS
[6] = tested on: PC-3 prostate
[7] = tested on: SK-MEL-5 melanoma
[8] = tested on: UACC-62 melanoma
[9] = tested on: LOX IMVI melanoma
[10] = tested on: SK-MEL-28 melanoma
[11] = tested on: SK-MEL-2 melanoma
[12] = tested on: EKVX NSCLC
[13] = tested on: SN12C renal
[14] = tested on: UO-31 renal
[15] = tested on: TK-10 renal
[16] = tested on: ACHN renal
[17] = tested on: CAKI-1 renal
[18] = tested on: A498 renal
[19] = tested on: CCRF-CEM leukemia
[20] = tested on: MOLT-4 leukemia

SMILES	growth [1]	growth [2]	growth [3]	growth [4]	growth [5]	growth [6]	growth [7]	growth [8]	growth [9]	growth [10]	growth [11]	growth [12]	growth [13]	growth [14]	growth [15]	growth [16]	growth [17]	growth [18]	growth [19]	growth [20]
COc1cc(C2N=C(NNc3ccccc3)NC(C)=C2C(C)=O)ccc1O (configuration not stated)	81%	115%	88.6%	93.3%	100%	84.5%	104%	43%	66.3%	101%	97.1%	79.3%	95.5%	63.2%	149%	63%	56.8%	105%	101%	89.9%
CCCCCCCn1cc2c(NCCc3ccccc3)ncnc2n1	95.6%	118%	90.6%	90.4%	96.1%	92.8%	99.6%	74.2%	117%	101%	127%	84.8%	93.4%	71.2%	119%	95.1%	78.7%	95.3%	96.2%	95.4%
COc1c(N2CC3CCCNC3C2)c(F)cc2c(=O)c(C(=O)N/N=C/c3ccc(N(C)C)cc3)cn(C3CC3)c12 (configuration not stated)	16.4%	-12% (active)	100%	78.3%	49%	60.4%	83.9%	100%	-22.6% (active)	97.8%	114%	86.2%	65.5%	59.1%	122%	46.8%	90.3%	113%	29.6%	
NC(N)=Nc1ccc(Oc2cccc(NC(N)=Nc3ccc(Br)c(C(F)(F)F)c3)c2)cc1	83.1%	40.1%	62.5%	10.2%	21.4%	4.3% (active)	36.8%	44.2%	-58.9% (active)	64.1%	83.2%	59.3%	24.5%	89.3%	65.3%	92.9%	72%	48.4%	53.3%	49.3%
Cc1ccc(S(=O)(=O)NCCNc2nc(Nc3ccc(N4CCN(C)CC4)cc3)nc3ccsc23)cc1	29.2%	63.4%	67.8%	104%	90.8%	87.9%	95.9%	103%	97.8%	103%	115%	94.9%	97.4%	92.4%	121%	106%	74.6%	110%	74.3%	79.1%
Cn1cc(-c2cc(N)n3nc(-c4cn(C)c5ccccc45)cc3n2)c2ccccc21	32%	50.6%	112%	112%	72.4%	88.8%	92.7%	92.9%	65.1%	95.1%	119%	96%	88.6%	85.9%	99.3%	94.8%	94.6%	77.8%	24.9%	
COc1cc(OC)cc(C(=O)Nc2sc3c(c2C(N)=O)CCC(=O)C3)c1	10.9%	39.6%	47.9%	25.1%	10.3%	8.96% (active)	63.1%	20.4%	22.1%	48%	86.8%	89%	50.9%	67.5%	66.5%	38.6%	10.6%	82.6%	8.55% (active)	
O=C(CSc1nc2ccccc2c(=O)n1-c1ccccc1)Nc1ccc(-c2nc3ccc([N+](=O)[O-])cc3[nH]2)cc1	61.3%	79.3%	82.5%	81.8%	87.6%	69.7%	91.4%	51.9%	37.8%	82.6%	89.5%	93.5%	72.4%	76.9%	127%	88.2%	78.2%	77.8%	22.1%	20.4%
CCO/C=N/C1=C(C#N)C(c2ccc(OC)cc2)c2sc3c(CC)cccc3c2O1 (configuration not stated)	22.4%	13.1%	-0.25% (active)	37.8%	27.3%	26.9%	17.6%	27.6%	26%	67.2%	41.4%	47.5%	43.6%	48.1%	69.3%	46.8%	50%	6.97% (active)	22.4%	26.8%
C#C[C@]1(O)CC[C@H]2[C@@H]3CC=C4c5sc(-c6cccc(O)c6)nc5CC[C@]4(C)[C@H]3CC[C@@]21C	-25.2% (active)	-13.7% (active)	-52.7% (active)	-19.8% (active)	-47.6% (active)	-54.7% (active)	-77.1% (active)	-61.3% (active)	-62.4% (active)	-68.8% (active)	-24.6% (active)	7.48% (active)	-48.6% (active)	-30.4% (active)	2.76% (active)	-58.7% (active)	-19.9% (active)	-66.9% (active)	-31.8% (active)	-11.8% (active)
N/C(=N\C(N)=N\c1nc2ccccc2s1)c1cccc(F)c1	94.6% [5 µM]	111% [5 µM]	89.2% [5 µM]	96% [5 µM]	94.1% [5 µM]	75.5% [5 µM]	98.2% [5 µM]	89.1% [5 µM]	83.2% [5 µM]	108% [5 µM]	98% [5 µM]	81.4% [5 µM]	76.9% [5 µM]	82.8% [5 µM]	187% [5 µM]	85.9% [5 µM]	84% [5 µM]	97.1% [5 µM]	93.9% [5 µM]	84.9% [5 µM]
NS(=O)(=O)c1ccc(-n2cc(CN3CCCCC3)nn2)cc1	107%	96.7%	92.8%	102%	104%	98.9%	99.6%	97.4%	101%	109%	109%	101%	100%	82.2%	102%	107%	92.6%	93.6%	108%	98.5%
C[C@@H](Nc1ncnc2ccc(-c3cnc(Cl)c(NS(C)(=O)=O)c3)cc12)c1ccccc1	66%	64.6%	-14.7% (active)	64%	67.9%	41.5%	66.3%	35.6%	40.2%	50.4%	53.7%	19.8%	30.1%	26.9%	3.2% (active)	43.1%	10.1%	-22.2% (active)	42.6%	20.8%
O=C(O)c1ccc(-n2cc(CNc3cccc(Cl)c3)c(-c3ccc(F)cc3)n2)cc1	80.7%	111%	120%	99.3%	101%	94%	91.7%	74.3%	74.2%	101%	96.1%	90.5%	98.5%	94.4%	127%	89.6%	89.9%	72.5%	94%	80%
Cc1ccc(S(=O)(=O)N(CC[C@@H]2C[C@H]2c2cc3ccccc3o2)S(=O)(=O)c2ccc(C)cc2)cc1	94.5%	94%	89%	94.6%	92.5%	87%	96.1%	69.1%	95.1%	93.5%	102%	95.3%	94.6%	80%	98.6%	98.2%	86%	75.8%	93.3%	88.8%
